# Results: PMC5540273 (PLoS ONE, 2017)
# Columns and labels:
# Conditions in all cases: concentration: 1 μM, replicates: in singlicate; n = 1
# PYK2 = tested on: T1, PYK2
# T1 construct: gene PTK2B
# QSK = tested on: QSK
# RAF1 = tested on: RAF1
# RET = tested on: RET
# RIOK1 = tested on: RIOK1
# RIOK2 = tested on: RIOK2
# RIOK3 = tested on: RIOK3
# RIPK1 = tested on: RIPK1
# RIPK2 = tested on: RIPK2
# RIPK4 = tested on: RIPK4
# RIPK5 = tested on: RIPK5
# ROCK1 = tested on: ROCK1
# ROCK2 = tested on: ROCK2
# ROS1 = tested on: ROS1
# [1] = tested on: RPS6KA4(Kin.Dom.1-N-terminal)
# [2] = tested on: RPS6KA4(Kin.Dom.2-C-terminal)
# [3] = tested on: RPS6KA5(Kin.Dom.1-N-terminal)
# [4] = tested on: RPS6KA5(Kin.Dom.2-C-terminal)
# [5] = tested on: T2, RSK1(Kin.Dom.1-N-terminal)
# T2 construct: gene RPS6KA1
# [6] = tested on: T3, RSK1(Kin.Dom.2-C-terminal)
# T3 construct: gene RPS6KA1
# 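Further: KINOMEscan kinase panel screen.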
Compound,%Inh (PYK2),%Inh (QSK),%Inh (RAF1),%Inh (RET),%Inh (RIOK1),%Inh (RIOK2),%Inh (RIOK3),%Inh (RIPK1),%Inh (RIPK2),%Inh (RIPK4),%Inh (RIPK5),%Inh (ROCK1),%Inh (ROCK2),%Inh (ROS1),%Inh [1],%Inh [2],%Inh [3],%Inh [4],%Inh [5],%Inh [6]
Cl.Nc1ncnc2occ(-c3ccc(NC(=O)Nc4cc(C(F)(F)F)ccc4F)cc3)c12 [SB-707548],19%,0%,78%,100%,0%,0%,22%,96%,42%,2%,28%,38%,74%,50%,48%,0%,63%,16%,18%,30%
COc1cc(Nc2nccc(N3CCC(NC(=O)c4cccc(NC(C)=O)c4)C3)n2)cc(OC)c1OC (stereo not shown) [GSK1379754],14%,0%,0%,29%,82%,5%,61%,0%,0%,28%,0%,32%,49%,44%,23%,0%,11%,0%,58%,0%
CSc1ccc(-c2cc3ncnc(SCC(=O)O)c3s2)cc1,13%,0%,0%,8%,0%,0%,0%,0%,0%,0%,0%,0%,0%,3%,0%,0%,0%,0%,9%,12%
CC(=O)Nc1ccc(COc2ccc(Nc3ccnc4cc(-c5ccccn5)ccc34)cc2)cc1.Cl [GW440148],0%,0%,5%,2%,13%,0%,35%,22%,93.2%,19%,0%,14%,7%,0%,0%,0%,1%,20%,7%,33%
O=C(Nc1n[nH]c2cc(-c3cccc(F)c3)ccc12)C1CC1 [SB-735464],0%,28%,15%,0%,66%,40%,0%,38%,0%,18%,23%,18%,4%,16%,0%,9%,0%,24%,1%,26%
O=C1Cc2cc(Nc3nc(NCc4cccc(S(=O)(=O)C(F)(F)F)c4)ncc3C(F)(F)F)ccc2N1,6%,0%,0%,5%,0%,35%,0%,2%,0%,0%,4%,6%,13%,3%,11%,24%,0%,0%,41%,0%
Cc1cn2c(=O)cc(N3CCOCC3)nc2n1Cc1cccc(Cl)c1Cl [GSK2334006],13%,0%,22%,21%,56%,29%,4%,0%,14%,6%,0%,33%,30%,15%,27%,0%,24%,6%,0%,5%
COc1ccc(Nc2nccc(N3CCC(NC(=O)Nc4cccc(C(C)=O)c4)C3)n2)cc1 (stereo not shown) [GSK1379731],0%,0%,0%,0%,42%,0%,24%,0%,39%,0%,0%,25%,0%,4%,2%,0%,0%,0%,0%,0%
Cn1cc(-c2ccc3c(c2)CCN3C(=O)Cc2ccccc2Cl)c2c(N)ncnc21 [GSK2608885],38%,23%,94.9%,99.9%,23%,0%,21%,0%,99.4%,0%,13%,1%,0%,86%,36%,0%,32%,3%,99.2%,30%
O=C(NCCNc1ccnc(Nc2ccc(F)cc2)n1)Nc1ccccc1F [GSK1379880],16%,0%,22%,5%,17%,5%,0%,0%,1%,11%,0%,40%,9%,0%,4%,0%,0%,15%,1%,0%
Cc1cccc(Cn2ccn3c(=O)cc(N4CCOCC4)nc23)c1 [GSK2297542],12%,11%,7%,13%,26%,29%,10%,26%,11%,7%,1%,17%,27%,30%,13%,0%,16%,0%,27%,25%
Fc1ccc(-c2nn3c(OCC(F)(F)F)cccc3c2-c2ccncc2)cc1 [GW514784],1%,0%,8%,0%,39%,0%,5%,0%,43%,0%,0%,36%,34%,13%,10%,0%,12%,13%,6%,29%
Cc1ccc(C(=O)NCC(N)=O)cc1-n1c(C)cc(OCc2ccc(F)cc2F)c(Br)c1=O,15%,0%,37%,5%,1%,0%,0%,13%,0%,0%,0%,0%,0%,20%,0%,0%,20%,15%,3%,0%
COc1ccc(S(=O)(=O)NC2CCN(c3cc(C)nc(Nc4cccc(C#N)c4)n3)CC2)cc1.O=C(O)C(F)(F)F [GSK1653539],1%,6%,0%,0%,5%,0%,0%,5%,0%,0%,0%,0%,0%,16%,0%,0%,2%,23%,8%,0%
C[C@@H](Oc1cc(-n2cnc3ccc(NC(=O)NC(C)(C)C)cc32)sc1C(N)=O)c1ccccc1Cl [GSK346294],0%,0%,0%,24%,56%,0%,34%,21%,14%,4%,10%,4%,17%,33%,11%,0%,13%,14%,0%,15%
Fc1ccc(-c2ncn(CCCN3CCOCC3)c2-c2ccccn2)cc1 [SB-211742],0%,0%,29%,7%,27%,0%,41%,0%,0%,0%,0%,0%,0%,0%,26%,0%,0%,5%,0%,16%
O=C(Nc1cccc(-c2nn3ncccc3c2-c2ccnc(Nc3cccc(C(F)(F)F)c3)n2)c1)c1c(F)cccc1F [GSK299495],23%,9%,86%,64%,22%,0%,0%,8%,86%,15%,0%,12%,16%,0%,2%,0%,23%,5%,97.4%,0%
Cc1cccc(-c2nc(Nc3ccc4ncsc4c3)c3ccccc3n2)n1 [GW867588],0%,11%,0%,0%,20%,31%,0%,0%,5%,13%,24%,45%,13%,17%,30%,0%,0%,8%,0%,16%
CN(C1=C(c2ccccc2)C(=O)NC1=O)c1ccccc1 [SB-334860],0%,0%,18%,0%,0%,4%,0%,30%,44%,20%,15%,0%,0%,4%,10%,0%,7%,12%,4%,13%
COc1ccc(Nc2nccc(N3CCC(NC(=O)Nc4cc(C)ccc4C)C3)n2)cc1 (stereo not shown) [GSK1379741],7%,1%,13%,52%,25%,0%,0%,0%,14%,8%,0%,14%,0%,0%,0%,0%,8%,19%,6%,0%
